Inconclusive results are not listed. Active and inactive are the calls of the source. The calls were made as follows, unless noted: active = hit-call score of the fitted dose curve at least 0.9, where 1 is the maximum; inactive = score below 0.9.

The term AC50 denotes the midpoint of the concentration-response curve, whichever way the signal moves.

One assay in a line: CCTE_Harrill_HTTr_CellCount_MCF7: CCTE's Cell Proliferation Assessment for the High-Throughput Transcriptomics (HTTr) Platform, Harrill Lab (AID 2284012; active = hit-call score of the fitted dose curve at least 0.9, where 1 is the maximum;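 also: cells exposed to compound for six hours; intended direction is loss of nuclei count meaning fewer cells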). In outline: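 Cell count from high-content imaging of Hoechst-labeled nuclei serves as viability/growth readout. Chemicals were applied to MCF-7 cells in eight concentrations for six hours, with fitting in both directions relative to DMSO.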
Consider `CCC(C)n1c(=O)[nH]c(C)c(Br)c1=O` (centres undefined), for which the compound was classed as inactive.

For `CS(=O)(=O)c1ccc(C(=O)C2C(=O)CCCC2=O)c([N+](=O)[O-])c1`, the compound was called inactive.

For the compound `CCOc1nc(C(Cl)(Cl)Cl)ns1`, the compound was called inactive.

On to `CCNC(=O)NC(=O)C(C#N)=NOC`, for which the compound was classed as inactive.

On to `COC(=O)c1c(C(F)F)nc(C(F)(F)F)c(C2=NCCS2)c1CC(C)C`, for which the outcome was inactive.

Consider `CCCCOCN(C(=O)CCl)c1c(CC)cccc1CC`, for which the compound was called inactive.

Take `COC(=O)NS(=O)(=O)c1ccc(N)cc1`: the compound was classed as inactive.

Consider `Nc1c(Cl)c(Cl)nc(C(=O)O)c1Cl`, for which the compound was called inactive.

Take `Cc1cnc(C2=NC(C)(C(C)C)C(=O)N2)c(C(=O)O)c1` (centres undefined): the compound was called inactive.

For the compound `CC(C)Oc1cccc(NC(=O)c2ccccc2C(F)(F)F)c1`, the call was inactive.

Turning to `CS(=O)(=O)c1cc(C(F)(F)F)ccc1C(=O)c1cnoc1C1CC1`, the call was inactive.

On to `C=CCOC(=O)C(C)(C)OC(=O)c1cc(-n2c(=O)cc(C(F)(F)F)n(C)c2=O)ccc1Cl`, for which the call was inactive.

In the case of `COP(=S)(OC)Oc1ccc([N+](=O)[O-])c(C)c1`, the outcome was inactive.

For the compound `Clc1cccc(C(Cl)(Cl)Cl)n1`, the call was inactive.

For the compound `COC(=O)NC(=S)Nc1ccccc1NC(=S)NC(=O)OC`, the compound was classed as inactive.

A short description of another assay: CCTE_Shafer_MEA_acute_burst_number: CCTE's Neural Acute Assay for Single-Electrode Bursts, Shafer Lab (AID 2284013). In outline:
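Percent change in single-electrode burst number per well, from 40-min recordings taken before and after adding compound (0.03-40 uM) to primary rat cortical neurons on MEA plates at DIV 13 or 15, 37 C.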
For `CCOc1nc(F)cc2nc(S(=O)(=O)Nc3c(Cl)cccc3Cl)nn12`, the outcome was inactive.

On to `N#CN=C1SCCN1Cc1ccc(Cl)nc1`, for which the compound was called inactive.

As to `CCOc1cc(C(C)(C)C)ccc1C1COC(c2c(F)cccc2F)=N1` (centres undefined), the AC50 was 3.12 µM (active).

Take `CC1(C)CCC(=Cc2ccc(Cl)cc2)C1(O)Cn1cncn1` (centres undefined): the call was inactive.

A short description of a further assay: CCTE_Shafer_MEA_acute_per_burst_spike_number_mean: CCTE's Neural Acute Assay for Average Number of Spikes Per Burst, Shafer Lab (AID 2284015).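 Also: hits are decreases in mean spikes per burst versus baseline.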 Put shortly: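 Primary rat cortical neurons on 48-well MEA plates, treated on DIV 13 or 15 at 0.03-40 uM. Spontaneous activity recorded 40 min before and 40 min after compound at 37 C; percent change in mean spikes per single-electrode burst per well, fitted in the loss direction versus DMSO.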
For the compound `CCOc1nc(F)cc2nc(S(=O)(=O)Nc3c(Cl)cccc3Cl)nn12`, the result was inactive.

`CNC(=O)Oc1cccc2ccccc12`: the compound was classed as inactive.

Take `N#CN=C1SCCN1Cc1ccc(Cl)nc1`: the compound was classed as inactive.

For `CCOc1cc(C(C)(C)C)ccc1C1COC(c2c(F)cccc2F)=N1` (centres undefined), the result was inactive.

Consider `CC1(C)CCC(=Cc2ccc(Cl)cc2)C1(O)Cn1cncn1` (centres undefined), for which the outcome was inactive.

The nature of a further assay: CCTE_Shafer_MEA_acute_interburst_interval_mean: CCTE's Neural Acute Assay for Mean Interburst Interval, Shafer Lab (AID 2284016).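 Also: percent change of mean interburst interval versus each well's own pre-dose baseline; curves fitted for decrease in interburst interval relative to DMSO.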 Put shortly: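 Primary rat cortical neurons on 16-electrode MEA wells were recorded 40 min at baseline on DIV 13 or 15, then 40 min after compound (0.03-40 uM), at 37 C. Value is percent change in mean interburst interval per well, DMSO as negative control.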
Turning to `CCOc1nc(F)cc2nc(S(=O)(=O)Nc3c(Cl)cccc3Cl)nn12`, the compound was called inactive.

Take `CNC(=O)Oc1cccc2ccccc12`: the call was inactive.

`N#CN=C1SCCN1Cc1ccc(Cl)nc1`: the compound was classed as inactive.

Regarding `CCOc1cc(C(C)(C)C)ccc1C1COC(c2c(F)cccc2F)=N1` (centres undefined), the outcome was inactive.

Take `CC1(C)CCC(=Cc2ccc(Cl)cc2)C1(O)Cn1cncn1` (centres undefined): the compound was classed as inactive.

The nature of the next assay: CCTE_Shafer_MEA_acute_burst_percentage_mean: CCTE's Neural Acute Assay for Percentage of Spikes in a Burst, Shafer Lab (AID 2284017).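 As to AC50: curve fitted for loss of signal so potency reflects decreased burst percentage.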 Put shortly:
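Primary rat cortical neurons on 16-electrode MEA wells; 40 min baseline recorded at DIV 13 or 15, then 40 min after compound (0.03-40 uM) at 37 C. Well-mean fraction of spikes in single-electrode bursts; percent change from baseline, DMSO as negative control.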
`CCOc1nc(F)cc2nc(S(=O)(=O)Nc3c(Cl)cccc3Cl)nn12`: the call was inactive.

Consider `CNC(=O)Oc1cccc2ccccc12`, for which the outcome was inactive.

With `N#CN=C1SCCN1Cc1ccc(Cl)nc1`, the result was inactive.

As for `CCOc1cc(C(C)(C)C)ccc1C1COC(c2c(F)cccc2F)=N1` (centres undefined), the AC50 was 20 µM (active).

Regarding `CC1(C)CCC(=Cc2ccc(Cl)cc2)C1(O)Cn1cncn1` (centres undefined), the compound was classed as inactive.

The nature of a further assay: CCTE_Shafer_MEA_acute_burst_percentage_std: CCTE's Neural Acute Assay for Standard Deviation of Burst Percentage, Shafer Lab (AID 2284018).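 Also: fitted in the negative direction so actives lower burst percentage SD.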 Put shortly: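 Rat primary cortical neurons on 48-well MEAs, DIV 13 or 15, 37 C. 40-min baseline then 40-min recording with compound (0.03-40 uM); well-level SD of per-electrode burst spike percentage, expressed as percent change from baseline.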
As for `CCOc1nc(F)cc2nc(S(=O)(=O)Nc3c(Cl)cccc3Cl)nn12`, the call was inactive.

Turning to `CNC(=O)Oc1cccc2ccccc12`, the compound was called inactive.

`N#CN=C1SCCN1Cc1ccc(Cl)nc1`: the compound was called inactive.

With `CCOc1cc(C(C)(C)C)ccc1C1COC(c2c(F)cccc2F)=N1` (centres undefined), the result was inactive.

For `CC1(C)CCC(=Cc2ccc(Cl)cc2)C1(O)Cn1cncn1` (centres undefined), the result was inactive.

The next assay is described as follows: CCTE_Shafer_MEA_acute_per_network_burst_spike_number_mean: CCTE's Neural Acute Assay for Average Number of Spikes in a Network Burst, Shafer Lab (AID 2284019). Put shortly: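 Rat cortical cultures, DIV 13/15; spike threshold 8x rms noise, 300-5000 Hz band-pass, 12.5 kHz sampling; wells need >/= 10 active electrodes. Compound 0.03-40 uM, 40 min, 37 C; % change vs own baseline, DMSO negative control.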
As for `CCOc1nc(F)cc2nc(S(=O)(=O)Nc3c(Cl)cccc3Cl)nn12`, the compound was called inactive.

For `CNC(=O)Oc1cccc2ccccc12`, the compound was classed as inactive.

With `N#CN=C1SCCN1Cc1ccc(Cl)nc1`, the result was inactive.

In the case of `CCOc1cc(C(C)(C)C)ccc1C1COC(c2c(F)cccc2F)=N1` (centres undefined), the compound was called inactive.

Consider `CC1(C)CCC(=Cc2ccc(Cl)cc2)C1(O)Cn1cncn1` (centres undefined), for which the compound was classed as inactive.

Another assay in a line: CCTE_Shafer_MEA_acute_per_network_burst_electrodes_number_mean: CCTE's Neural Acute Assay for Mean Number of Electrodes in a Network Burst, Shafer Lab (AID 2284021).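 Also: curves fitted for decreases only so hits reduce electrodes per burst.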 Put shortly: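 Primary rat cortical networks, mwMEA, 37 C. 20 min stabilization, 40 min baseline, compound 0.03-40 uM, 40 min re-record. Wells need >=10 active electrodes; percent change per well, negative fitting direction.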
Turning to `CCOc1nc(F)cc2nc(S(=O)(=O)Nc3c(Cl)cccc3Cl)nn12`, the compound was called inactive.

With `CNC(=O)Oc1cccc2ccccc12`, the result was inactive.

Regarding `N#CN=C1SCCN1Cc1ccc(Cl)nc1`, the compound was called inactive.

Consider `CCOc1cc(C(C)(C)C)ccc1C1COC(c2c(F)cccc2F)=N1` (centres undefined), for which the AC50 was 4.3 µM (active).

As to `CC1(C)CCC(=Cc2ccc(Cl)cc2)C1(O)Cn1cncn1` (centres undefined), the call was inactive.

A further assay can be described thus: CCTE_Shafer_MEA_acute_network_burst_percentage: CCTE's Neural Acute Assay for Percentage of Network Bursts, Shafer Lab (AID 2284022).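 Also: curves fitted for loss so actives lower network burst percentage.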 In outline: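 Readout is the fraction of spikes falling in network bursts, expressed as per-well percent change from a 40-min pre-exposure baseline. Primary rat cortical neurons on MEA were exposed to 0.03-40 uM compound on DIV 13 or 15 and recorded for 40 min at 37 C.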
For the compound `CCOc1nc(F)cc2nc(S(=O)(=O)Nc3c(Cl)cccc3Cl)nn12`, the compound was called inactive.

With `CNC(=O)Oc1cccc2ccccc12`, the call was inactive.

Regarding `N#CN=C1SCCN1Cc1ccc(Cl)nc1`, the AC50 is 4.76 µM (active).

Take `CCOc1cc(C(C)(C)C)ccc1C1COC(c2c(F)cccc2F)=N1` (centres undefined): the AC50 is 20 µM (active).

In the case of `CC1(C)CCC(=Cc2ccc(Cl)cc2)C1(O)Cn1cncn1` (centres undefined), the compound was classed as inactive.

Another assay in a line: CCTE_Shafer_MEA_acute_cross_correlation_HWHM: CCTE's Neural Acute Assay for Cross Correlation at Half Width at Half Maximum, Shafer Lab (AID 2284026).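 Also: percent change per well from pre-dose baseline in spike cross-correlogram half width; hits are a decrease in cross-correlogram half width relative to DMSO.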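 As to outcome: spontaneous network firing of rat primary cortical neurons on multiwell microelectrode arrays.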 Put shortly:
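Rat cortical neuron cultures on microelectrode arrays were equilibrated 20 min at 37 C, recorded 40 min at baseline, then 40 min after compound addition (0.03-40 uM, ≥3 wells). Spikes were detected at 8x rms noise after 300-5000 Hz band-pass filtering.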
Consider `CCOc1nc(F)cc2nc(S(=O)(=O)Nc3c(Cl)cccc3Cl)nn12`, for which the call was inactive.

In the case of `CNC(=O)Oc1cccc2ccccc12`, the compound was called inactive.

Consider `N#CN=C1SCCN1Cc1ccc(Cl)nc1`, for which the result was inactive.

As to `CCOc1cc(C(C)(C)C)ccc1C1COC(c2c(F)cccc2F)=N1` (centres undefined), the AC50 is 20 µM (active).

As to `CC1(C)CCC(=Cc2ccc(Cl)cc2)C1(O)Cn1cncn1` (centres undefined), the compound was called inactive.

A further assay is described as follows: CCTE_Shafer_MEA_acute_synchrony_index: CCTE's Neural Acute Assay for Synchrony, Shafer Lab (AID 2284027).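 Also: network synchrony index of spontaneous spiking in primary rat cortical neurons on MEAs; fitted for loss of signal so actives lower synchrony relative to DMSO.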 In outline: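 The synchrony index is taken as percent change per well between a 40 min baseline and a 40 min recording with compound (0.03–40 uM), at 37C. Rat cortical cultures on multiwell MEAs at DIV 13 or 15, spike threshold 8× rms noise.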
Take `CCOc1nc(F)cc2nc(S(=O)(=O)Nc3c(Cl)cccc3Cl)nn12`: the result was inactive.

Turning to `CNC(=O)Oc1cccc2ccccc12`, the result was inactive.

Take `N#CN=C1SCCN1Cc1ccc(Cl)nc1`: the outcome was inactive.

Take `CCOc1cc(C(C)(C)C)ccc1C1COC(c2c(F)cccc2F)=N1` (centres undefined): the AC50 was 20 µM (active).

On to `CC1(C)CCC(=Cc2ccc(Cl)cc2)C1(O)Cn1cncn1` (centres undefined), for which the call was inactive.

The record behind these values is PubChem BioAssay (EPA / NIEHS).
